# PubChem BioAssay (Tox21)
# Unmarked numbers belong to inactive results. Results filed as inconclusive are left out. Entries that show only a call come without a potency. Active and inactive are the calls of the source. Unless noted, calls follow the shape of the dose curve; as a rule, active = well fitted curve in the direction sought with a large enough effect in the repeat runs; inconclusive = weak or mixed curves; inactive = no such curve, though single readings can be large; an effect the other way counts as inactive or inconclusive.
# Legend:
# [1] = qHTS assay for small molecule agonists of the p53 signaling pathway (AID 651631; calls by dose curve; also: nearly all actives have a fitted effect of over 15% in size; also: potency is read from the fitted curve at half-maximal effect)
# Procedure, shortened: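 HCT-116 cells carrying a beta-lactamase reporter under p53 response elements were dosed with compound for 16 h at 37 °C. LiveBLAzer B/G FRET substrate was then added for 2 h at room temperature, and fluorescence intensity was read to detect pathway agonism.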
# [2] = qHTS assay for small molecules that induce genotoxicity in human embryonic kidney cells expressing luciferase-tagged ATAD5 (AID 651632); also: nearly all actives have a fitted effect of over 15% in size; also: potency is read from the fitted curve at half-maximal effect
# Procedure, shortened: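 Cells were seeded at 2,000 per well, dosed with compound, and incubated 16 hr at 37C in 5% CO2. Luciferase activity was then quantified after a 30 min room-temperature incubation with Amplite.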
# [3] = qHTS assay for small molecule agonists of the p53 signaling pathway - cell viability (AID 651633; calls by dose curve; also: nearly all actives have a fitted effect of over 30% in size; also: potency is read from the fitted curve at half-maximal effect)
# Procedure, shortened: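 Viability counter-read: CellTiter-Glo luminescence (30 min, room temperature) in the same p53RE-bla plates. These plates had been exposed to compounds for 16 h at 37 C.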
# [4] = qHTS assay for small molecules that induce genotoxicity in human embryonic kidney cells expressing luciferase-tagged ATAD5 - cell viability (AID 651634; calls by dose curve; also: nearly all actives have a fitted effect of over 25% in size; also: potency is read from the fitted curve at half-maximal effect)
# Procedure, shortened: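 Cells (HEK293T, luciferase-tagged ATAD5) are seeded at 2,000 per well, dosed with compound or DMSO vehicle, and incubated 15.5 hr at 37C and 5% CO2. CellTiter-Fluor is added for 30 min before fluorescence is measured.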
# [5] = qHTS assay for small molecule disruptors of the mitochondrial membrane potential - cell viability (AID 720634; calls by dose curve; also: nearly all actives have a fitted effect of over 20% in size; also: potency is read from the fitted curve at half-maximal effect)
# Procedure, shortened: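 Cytotoxicity was measured by ATP quantitation in HepG2 wells that had first been treated with compound for 1 hr and stained with m-MPI dye; CellTiter-Glo incubation was 30 min at room temperature.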
# [6] = qHTS assay for small molecule disruptors of the mitochondrial membrane potential (AID 720635); also: potency is read from the fitted curve at half-maximal effect
# Procedure, shortened: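 Mitochondrial membrane potential tracked with Mito-MPS dye, red aggregates (ex 540/em 590 nm) against green monomers (ex 490/em 535 nm). Compound treatment 1 hr at 37C, dye 30 min in HepG2.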
# [7] = qHTS assay to test for compound auto fluorescence at 590 nm (red) in HepG2 cells (AID 720674)
# Procedure, shortened: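 Red autofluorescence (Ex/Em 540/590 nm, Rose Bengal sodium equivalents) was measured in HepG2 cells, 2,000 per well in MEM plus 10% FBS, plated overnight at 37 C. Readings were taken 1 hr after adding 23 nL compound or DMSO, at 37 C and 5% CO2.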
# [8] = qHTS assay to test for compound auto fluorescence at 535 nm (green) in HepG2 cells (AID 720675)
# [9] = qHTS assay to test for compound auto fluorescence at 460 nm (blue) in HEK293 cells (AID 720678)
# Procedure, shortened: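 Measured: blue fluorescence (Ex 405/Em 460 nm) of compound-treated HEK293 cells, incubated overnight at 37C with 5% CO2 and scaled to triamterene equivalents.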
# [10] = qHTS assay to test for compound auto fluorescence at 590 nm (red) in HEK293 cells (AID 720679)
# Procedure, shortened: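 Using HEK293 cells at 2,000 per well, the screen added 23 nL of each compound after cell attachment and incubated overnight (37C, 5% CO2). The plate reader then captured red-label fluorescence, Ex/Em 540/590nm.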
# [11] = qHTS assay to test for compound auto fluorescence at 535 nm (green) in HEK293 cells (AID 720680)
# [12] = qHTS assay to test for compound auto fluorescence at 460 nm (blue) in HEK293 cell free culture (AID 720681)
# Procedure, shortened: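 Blue fluorescence (Ex 405/Em 460 nm, triamterene-equivalent) was read immediately after pin transfer of compound or DMSO into medium (DMEM, 10% FBS) without cells.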
# [13] = qHTS assay to test for compound auto fluorescence at 535 nm (green) in HEK293 cell free culture (AID 720682)
# Procedure, shortened: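 Green-label autofluorescence (485 nm excitation, 535 nm emission) measured on compound added to cell-free culture medium (DMEM, 10% FBS). Output is expressed relative to fluorescein.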
# [14] = qHTS assay to test for compound auto fluorescence at 590 nm (red) in HEK293 cell free culture (AID 720683)
# Procedure, shortened: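 Red-channel autofluorescence of compounds in culture medium (DMEM, 10% FBS), no cells, measured at 540/590 nm. Rose Bengal sodium is the reference fluorophore for equivalence.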
# [15] = qHTS assay to test for compound auto fluorescence at 590 nm (red) in HepG2 cell free culture (AID 720684)
# Procedure, shortened: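 Cell-free; medium MEM + 10% FBS; compound or DMSO added by pintool; read Ex 540/Em 590 nm; Rose Bengal sodium as red reference fluorophore.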
# [16] = qHTS assay to test for compound auto fluorescence at 460 nm (blue) in HepG2 cell free culture (AID 720685)
# Procedure, shortened: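 Cell-free plates of MEM plus 10% FBS received 23 nL compound or DMSO vehicle; blue-channel (405/460 nm) intensity scored against triamterene as reference fluorophore.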
# [17] = qHTS assay to test for compound auto fluorescence at 535 nm (green) in HepG2 cell free culture (AID 720686)
# [18] = qHTS assay to test for compound auto fluorescence at 460 nm (blue) in HepG2 cells (AID 720687)
# Procedure, shortened: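 Blue-channel autofluorescence (Ex/Em 405/460 nm, triamterene-equivalent) was measured after 1 hr compound exposure at 37 C, 5% CO2. Cells were HepG2, plated overnight at 37 C in MEM plus 10% FBS.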
# [19] = biological target: Glucocorticoid receptor (Homo sapiens) (UniProt P04150); assay: qHTS assay to identify small molecule agonists of the glucocorticoid receptor (GR) signaling pathway (AID 720691; active = well fitted activation curve with a large enough effect in the signal ratio in the repeat runs, not every such curve was filed as active; the % refers to the signal ratio); settings: GR-bla HeLa, beta-lactamase reporter ratio, 18 h; activation: at 62.4 µM (top of the series)
# Glucocorticoid receptor (Homo sapiens), sequence (P04150 whole entry, looked up): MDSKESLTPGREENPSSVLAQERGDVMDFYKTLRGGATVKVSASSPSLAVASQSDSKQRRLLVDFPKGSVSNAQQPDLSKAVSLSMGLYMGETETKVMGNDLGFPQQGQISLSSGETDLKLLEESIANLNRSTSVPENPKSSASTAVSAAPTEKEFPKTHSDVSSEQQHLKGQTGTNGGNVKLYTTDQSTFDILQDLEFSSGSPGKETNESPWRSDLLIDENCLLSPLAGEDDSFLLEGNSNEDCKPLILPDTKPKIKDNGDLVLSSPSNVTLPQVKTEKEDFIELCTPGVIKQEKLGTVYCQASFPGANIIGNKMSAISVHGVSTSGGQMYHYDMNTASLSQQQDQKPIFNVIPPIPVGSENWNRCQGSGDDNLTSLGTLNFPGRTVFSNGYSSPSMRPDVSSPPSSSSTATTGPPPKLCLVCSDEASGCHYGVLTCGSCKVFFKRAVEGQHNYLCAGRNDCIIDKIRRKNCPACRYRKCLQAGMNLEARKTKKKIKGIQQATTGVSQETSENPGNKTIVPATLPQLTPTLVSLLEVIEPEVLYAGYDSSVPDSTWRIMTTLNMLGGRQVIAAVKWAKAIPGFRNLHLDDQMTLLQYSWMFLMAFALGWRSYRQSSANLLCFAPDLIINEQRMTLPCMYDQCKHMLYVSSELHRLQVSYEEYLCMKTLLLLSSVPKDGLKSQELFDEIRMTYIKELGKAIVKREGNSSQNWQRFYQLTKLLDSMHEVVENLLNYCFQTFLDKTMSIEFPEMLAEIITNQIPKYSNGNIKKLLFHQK
# Procedure, shortened: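 Steps: seed GR-bla HeLa cells, incubate 4 h at 37 C/5% CO2; pin-transfer DMSO-dissolved compounds; incubate 18 h at 37 C; add LiveBLAzer B/G FRET substrate; after 2 h at room temperature, measure fluorescence.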
# [20] = biological target: Glucocorticoid receptor (Homo sapiens) (UniProt P04150); assay: qHTS assay to identify small molecule antagonists of the glucocorticoid receptor (GR) signaling pathway (AID 720692; active = well fitted inhibition curve with a large enough effect in the signal ratio in the repeat runs, not every such curve was filed as active; the % refers to the signal ratio; also: potency is read from the fitted curve at half-maximal effect)
# Procedure, shortened: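 Antagonism was scored as loss of dexamethasone-driven (5 nM final) reporter signal in HeLa cells bearing a glucocorticoid response element–beta-lactamase construct, after 18 h compound exposure at 37 C and 2 h FRET substrate loading.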
SMILES,Potency [1],Potency [2],Potency [3],Potency [4],Potency [5],Potency [6],outcome [7],Potency [8],Potency [9],outcome [10],outcome [11],Potency [12],outcome [13],outcome [14],outcome [15],Potency [16],Potency [17],Potency [18],Potency [19],Potency [20]
CC(Cl)CCl (stereo unspecified),inactive,inactive,inactive,inactive,inactive,inactive,inactive,inactive,inactive,inactive,inactive,inactive,inactive,inactive,inactive,inactive,inactive,inactive,inactive,inactive
CC(O)C(=O)[O][Hg][c]1ccccc1 (stereo unspecified),545 nM (active),96.9 nM (active),217 nM (active),969 nM (active),5450 nM (active),2730 nM (active),inactive,inactive,inactive,inactive,inactive,inactive,inactive,inactive,inactive,inactive,inactive,inactive,,
COC(=O)N(OC)c1ccccc1COc1ccn(-c2ccc(Cl)cc2)n1,1720 nM (active),inactive,inactive,inactive,1930 nM (active),,inactive,inactive,inactive,inactive,inactive,inactive,inactive,,inactive,inactive,,inactive,,
CCC[CH2][Sn]([CH2]CCC)([O]C(C)=O)[O]C(C)=O,1950 nM (active),inactive,inactive,1230 nM (active),inactive,15500 nM (active),inactive,inactive,inactive,inactive,inactive,inactive,inactive,inactive,inactive,inactive,inactive,inactive,,350 nM (active)
CCCCC(CC)COC(=O)OOC(C)(C)C (stereo unspecified),inactive,inactive,inactive,inactive,inactive,,inactive,inactive,inactive,inactive,inactive,inactive,inactive,inactive,inactive,inactive,inactive,inactive,,
CC(C)=CCN1CC[C@@]2(C)c3cc(O)ccc3C[C@@H]1[C@@H]2C,inactive,inactive,inactive,inactive,inactive,inactive,inactive,inactive,inactive,inactive,inactive,inactive,inactive,inactive,inactive,inactive,inactive,inactive,,
O=P(Cl)(Cl)Cl,inactive,inactive,inactive,inactive,inactive,,inactive,inactive,inactive,inactive,inactive,inactive,inactive,inactive,inactive,inactive,inactive,inactive,inactive,inactive
O=[N+]([O-])c1ccc(Cl)c(Cl)c1Cl,inactive,inactive,inactive,inactive,inactive,,inactive,inactive,inactive,inactive,inactive,inactive,,inactive,inactive,inactive,inactive,inactive,,
CC(C)NCC(O)c1ccccc1Cl (stereo unspecified),inactive,inactive,inactive,inactive,inactive,inactive,,inactive,inactive,inactive,inactive,inactive,,inactive,inactive,inactive,inactive,inactive,,
Clc1ccc(C2(Cn3cncn3)OCCO2)c(Cl)c1,inactive,inactive,inactive,inactive,inactive,inactive,inactive,inactive,inactive,inactive,inactive,inactive,inactive,inactive,inactive,inactive,inactive,inactive,inactive,inactive
OCC(Br)CBr (stereo unspecified),inactive,inactive,inactive,inactive,inactive,,inactive,inactive,inactive,inactive,inactive,inactive,inactive,inactive,inactive,inactive,inactive,inactive,inactive,
O=C(NC(=O)c1ccccc1Cl)Nc1ccc(OC(F)(F)F)cc1,inactive,inactive,inactive,inactive,inactive,inactive,inactive,inactive,inactive,inactive,inactive,inactive,inactive,,inactive,inactive,,inactive,inactive,inactive
CC(C)Br,inactive,inactive,inactive,inactive,inactive,,inactive,inactive,inactive,inactive,inactive,inactive,,inactive,inactive,,inactive,inactive,inactive,inactive
